In all, about 5,500 compounds went through this assay and about 2,000 (36%) were called active. Another 18% or so got no clear call; they are omitted. The list shows a part of the results. Values without a mark were called inactive. Cut-off read from the data, not from the text of the source: active = normalized growth mostly below about 0.91 (no sharp cut-off); inconclusive = no clear call, values can overlap the other calls; inactive = mostly above about 0.92.
Test: chemical genetic growth profiling, strain panel (AID 1159580);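 note: tested at 20 µM; growth read once vehicle control cultures reached saturation at 30 °C; 1 = growth at the plate median or of vehicle wells; lower values mean less growth of the strain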
Conditions: S. cerevisiae deletion strains, growth OD
[1] = locus YAL040C, strain CLN3, active compounds read low
[2] = locus YCL061C, strain MRC1 (second series), active compounds read low
[3] = locus YDR363W, strain ESC2, active compounds read low
[4] = locus YER002W, strain NOP16, active compounds read low
[5] = locus YGR078C, strain PAC10, active compounds read low
[6] = locus YGR229C, strain SMI1, active compounds read low
[7] = locus YJR075W, strain HOC1, active compounds read low
[8] = locus YNL175C, strain NOP13, active compounds read low
[9] = locus YNL197C, strain WHI3, active compounds read low
[10] = locus YNL224C, strain SQS1, active compounds read low
[11] = locus YOR083W, strain WHI5 (second series), active compounds read low
[12] = locus YDR150W, strain NUM1, active compounds read low

| SMILES | normalized growth (locus YAL013W, strain DEP1, active compounds read low) | normalized growth [1] | normalized growth [2] | normalized growth [3] | normalized growth [4] | normalized growth [5] | normalized growth [6] | normalized growth [7] | normalized growth (locus YNL153C, strain GIM3, active compounds read low) | normalized growth [8] | normalized growth [9] | normalized growth [10] | normalized growth (locus YNL322C, strain KRE1, active compounds read low) | normalized growth [11] | normalized growth [12] | normalized growth (locus YPL055C, strain LGE1, active compounds read low) | normalized growth (locus YPL241C, strain CIN2, active compounds read low) | normalized growth (locus YMR307W, strain GAS1, active compounds read low) |
| --- | --- | --- | --- | --- | --- | --- | --- | --- | --- | --- | --- | --- | --- | --- | --- | --- | --- | --- |
| OC1(c2ccc(Cl)cc2)CCN(Cc2c[nH]c3ccccc23)CC1 | 1.01 | 1 | 0.999 | 0.974 | 1.03 | 1.02 | 0.979 | 1.01 | 1 | 1.02 | 1.02 | 1.03 | 0.993 | 1.01 |  |  |  |  |
| Clc1ccc(N2CCN(Cc3c[nH]c4ncccc34)CC2)cc1 |  | 1.08 | 0.969 | 0.907 | 0.968 | 0.975 | 0.748 (active) | 0.929 |  | 0.969 | 0.974 | 0.987 |  | 0.925 | 0.965 | 0.92 | 0.992 |  |
| Ic1ccc(N2CCN(Cc3c[nH]c4ncccc34)CC2)cc1 |  | 1 | 0.919 (active) | 0.956 | 1.06 | 0.851 (active) |  |  |  | 1.01 | 1.01 | 1.06 |  | 0.809 (active) | 0.914 (active) |  |  | 1.01 |

Reference: PubChem BioAssay AID1159580 (chemical genetic matrix, 2015)
